From PubChem BioAssay
esBAF inh = Bmi1 luciferase reporter increase in mESCs, primary screen, esBAF inhibitor project, mouse ES cells, Bmi1 luciferase knock-in, single point | 24 h; 100% = twice the neutral-well signal | reporter increase, % at 12.5 µM | 350,000 tested, 2% active | AID 602393, 2012; in the data active = activation above about 40%; inconclusive = no clear call, values can overlap the other calls;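 note: 0% = median of the plate's neutral control wells and 100% = double that signal; a rise in the Bmi1 reporter signal indicates esBAF inhibition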
Wnt act = Wnt/beta-catenin pathway activators, primary screen, cell-based, plate reader, single point; activation, % at 9.35 µM; AID 743398, 2014; 300,000 tested, 1.2% active; Wnt/beta-catenin reporter cell assay, activator; in the data active = activation above about 30%, passing the limit was not always enough; inconclusive = no clear call, values can overlap the other calls;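 note: 0% = neutral control wells and 100% = positive control wells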
MLL AF4-AF9 inh = inhibitors of AF4 peptide binding to AF9, primary screen, biochemical, AlphaScreen, biotin-AF4 peptide, FLAG-AF9, single point; inhibition, % at 10 µM; AID 651704, 2012; 350,000 tested, 0.47% active;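 active = every replicate reaching a set inhibition limit, whatever the replicate mean, cut at about 25% in these data; inconclusive = mean inhibition reaches that limit but some replicates miss it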;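 note: 0% = plate neutral control median and 100% = total signal loss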
SMARCA2 act = SMARCA2 (BRM) function activators, primary screen, cell-based, luminescence, high throughput; AID 652017, 2013; MG213 cells, MMTV-luciferase reporter, dexamethasone, overnight; activation, % at 9.1 µM; 370,000 tested, 1% active; in the data active = activation above about 7.8%;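 note: 0% = vehicle wells and 100% = reference activator wells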
FGF22 binding = binders of human FGF22 protein, primary screen, FGF22 synaptogenesis inhibitor project, biophysical, thermal shift, single point. 340,000 tested, 1.5% active. recombinant FGF22 thermal shift, SYPRO orange fluorescence; percent of sucrose octasulfate shift, DMSO zero. activity (Tm shift, normalised), % at 9.99 µM. AID 651658, 2012. Fibroblast growth factor 22 (Homo sapiens), Q9HCT0;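 active = mean Tm shift, scaled 0 neutral to 100 positive control, at about 1.3% or above, every replicate too, limit read from the data; inconclusive = no clear call, values can overlap the other calls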
Target sequence (Q9HCT0 whole entry, looked up): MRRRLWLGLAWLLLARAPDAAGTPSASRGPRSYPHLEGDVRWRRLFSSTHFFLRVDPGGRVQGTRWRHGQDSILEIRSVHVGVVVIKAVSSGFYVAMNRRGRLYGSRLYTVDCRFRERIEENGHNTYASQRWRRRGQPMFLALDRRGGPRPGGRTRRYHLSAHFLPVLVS
MITF TRPM1 HTS = activators of MITF-driven TRPM1 promoter reporter, primary screen, cell-based, SK-MEL-5, luciferase, single point | SK-MEL-5 TRPM1-promoter luciferase, 24 h; % of positive control, neutral wells = 0 | activation, % at 12.5 µM | 300,000 tested, 0.75% active | AID 588334, 2011;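 active = mean activation of at least 80% with every replicate also reaching 80%; inconclusive = mean reaches 80% but some replicate falls short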;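 note: 0% = neutral control wells and 100% = parthenolide positive control wells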
The depositor's hits bear a star; ? = inconclusive; . = not tested or not shown. In the library only some 4.3% were active in any assay of this set; here they are far more common.

SMILES	esBAF inh	Wnt act	MLL AF4-AF9 inh	SMARCA2 act	FGF22 binding	MITF TRPM1 HTS
CN(C)c1ccc(-c2csc(C(O)c3ccc(F)c(F)c3)n2)cc1 (stereo unspecified)	45*	3	0	0	0	.
O=C(NC1CCC1)[C@H]1[C@H](CO)[C@H]2Cn3c(ccc(-c4cccc(F)c4)c3=O)[C@@H]1N2Cc1cocn1	-5	.	-27	.	0	.
CN(C)CC#Cc1ccc([C@@H]2[C@@H](CO)N3CCCCN(CC4CC4)C[C@H]23)cc1	.	.	16	.	-1	.
c1ccc2c(Nc3nnc(-c4ccncc4)s3)cccc2c1	55*	.	.	1	.	?
CN(C)CC(=O)N1CC2(C1)[C@H](c1ccccc1)[C@@H](CO)N2S(=O)(=O)c1ccccc1	.	.	0	.	0	.
Cc1cc(Nc2ccc(Cl)cc2)nc(N)n1	36	.	.	4	.	53
Nc1ccccc1SCC(=O)Nc1nc(-c2ccccc2)cs1	4	-1	1	2	1.5*	21
CC(C)NC(=O)N1CC(=O)N2[C@H](CO)[C@@H](c3ccc(/C=C/c4ccccc4)cc3)[C@@H]2C1	.	.	2	.	0	.
Brc1ccc(-c2nnc(-c3ccco3)o2)cc1	60*	.	.	6	.	?
CCOc1ccc(CC(=O)Nc2sc(Cc3ccccc3)cc2C(N)=O)cc1OCC	-3	-4	1	1	0	-4
CCOC(=O)c1cc2c(s1)-c1ccccc1CC2	57*	0	.	6	.	32
CCc1noc(C)c1C(=O)Nc1nc2ccc(F)cc2s1	.	22	0	4	0	57
N/C(=N\OC(=O)Cc1cccs1)c1cccc([N+](=O)[O-])c1	34	5	.	-2	.	20
C[C@@H]1CN([C@@H](C)CO)C(=O)c2cc(NC(=O)NC3CCCCC3)ccc2O[C@H]1CN(C)Cc1ccccc1	3	.	-3	.	0	.
CCCCN1C(=O)C(=O)NC[C@H]1Cc1cccc2ccccc12	.	1	2	-6	0	.
Cc1ccc(C(=O)Cn2cnc3ccccc3c2=O)cc1C	57*	12	.	1	.	67
CC(C)[C@H](NC(=O)OCc1ccccc1)C(=O)OCC(=O)c1ccccc1	-11	35*	-3	3	0	?
C[C@H](O)[C@@H]1C(=O)N2CCc3c([nH]c4cccc(-c5ccccc5)c34)[C@@H]2C[C@@H]1N(C)C(=O)C1CCCCC1	.	-2	.	0	0	.
CCNc1oc(COc2cccc(C)c2)nc1C#N	45*	.	.	-2	.	12
O=C(Nc1ccc(F)cc1)OCCCN1C(=O)CCC12CCCCC2	.	.	.	8	.	.
Cc1cccc(NC(=O)COn2nnc3ccc(S(C)(=O)=O)cc32)c1	-6	0	2	-3	43*	0
CSCc1ccc(C(=O)Nc2cccc(C)c2C)cc1	.	34*	.	4	.	112*
Nc1cc2nn(-c3ccccc3)nc2cc1Cl	.	49*	2	3	0	2
C[C@H](CO)N1C[C@H](C)[C@@H](CN(C)S(=O)(=O)c2ccc(Cl)cc2)Oc2ccc(NC(=O)Nc3ccccc3)cc2C1=O	1	.	3	.	0	.
Cc1ccccc1-c1nnc(CS(=O)(=O)c2ccccc2)o1	16	-3	0	4	-1	103*
SMILES	esBAF inh	Wnt act	MLL AF4-AF9 inh	SMARCA2 act	FGF22 binding	MITF TRPM1 HTS
Cc1c2cnn(CC(=O)O)c(=O)c2c(C)n1Cc1ccccc1	-1	-5	-7	-1	0	.
O=C(O)C[C@H]1CC[C@H](NC(=O)c2ccncc2)[C@@H](CO)O1	6	.	-1	.	0	.
CC(CC(=O)O)CC(=O)Nc1cc(C(F)(F)F)cc(C(F)(F)F)c1 (stereo unspecified)	.	51*	-2	2	0	.
COc1ccc(C(=O)CSc2ncnc3nc[nH]c23)cc1	.	4	.	-1	0	.
C[C@@H]1CN([C@H](C)CO)C(=O)c2cc(NC(=O)Nc3ccc4c(c3)OCO4)ccc2O[C@@H](C)CCCCO[C@H]1CN(C)Cc1ccc2c(c1)OCO2	-4	.	39*	.	-1	.
CN1C[C@@H]2[C@H](c3ccccc31)[C@@H](CO)N2C(=O)Nc1ccccc1Cl	-5	.	-2	.	0	.
C[C@@H]1CN([C@H](C)CO)C(=O)c2cc(C3=CCCCC3)cnc2O[C@@H]1CN(C)C(=O)Cc1ccccc1	0	.	-5	.	0	.
CC1CCCC(C)N1/N=C/c1ccc(Cl)cc1 (stereo unspecified)	-4	-2	.	3	.	9
CO[C@H]1CN(C)C(=O)c2cc(NC(=O)c3ccccc3)ccc2OC[C@@H](C)N(C(C)=O)C[C@@H]1C	0	.	13	.	0	.
C[C@H]1CN([C@@H](C)CO)C(=O)c2cc(C#Cc3ccncc3)cnc2O[C@H]1CN(C)C(=O)c1ccccc1F	4	.	-6	.	0	.
CCCCC1(C)OC(=O)C(=Cc2ccc(-c3ccc(Cl)c(C(=O)O)c3)o2)C(=O)O1 (stereo unspecified)	.	4	2	0	3.8*	1
Cc1cccnc1Nc1nc(-c2ccc(O)cc2)cs1	58*	.	.	4	.	101*
O=C(/C=C/c1cccc2ccccc12)N1CCOCC1	.	37*	0	6	0	46
Cc1cnc(C(=O)Nc2nnc(C(C)C)s2)cn1	6	32*	.	0	.	.
Cc1ccc(C)c(-n2cc(CNCCc3cnccn3)c(-c3ccccc3)n2)c1	-2	-4	6	-2	0	-1
COc1ccccc1C(=O)Nc1ccc2c(c1)OCO2	9	.	.	3	.	55
COc1cccc(Nc2nc(-c3cccc(N4C(=O)c5ccccc5C4=O)c3)cs2)c1	?	17	.	3	.	21
COCCCNc1ccn2nc(-c3ccccc3)cc2n1	-62	-21	-1	1	0	.
O=C(COc1ccccc1C(=O)c1cnn(-c2ccccc2)c1)Nc1ccccc1	49*	?	-3	6	0	64
CO[C@H]1CN(C)C(=O)c2cc(NC(=O)C3CC3)ccc2OC[C@@H](C)N(CC2CCOCC2)C[C@H]1C	6	.	-7	.	0	.
O=C(O)C1CCC(CNCc2ccccc2Cl)CC1 (stereo unspecified)	.	-1	0	-1	0	-11
